# Measurements reported in PubChem BioAssay (NCI).
# This is part of a sample that, as a whole, favours compounds with a hit. Of some 83,000 tested, about 20% had one in any assay.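 Negative percent growth values reflect cell death: -40 means 40% of the cells present at the start died, and -100 means all died.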 Values without a mark were called inactive. Calls of active or inactive are those of the source. Rule for the calls: active = growth percent below 10; inactive = the rest.
# Tests used:
# Assay in all cases: NCI-60 one-dose screen, 48 h (100 = growth as untreated, 0 = no growth, -100 = all killed)
# Details in all cases: 10 µM unless noted
# DU-145 prostate = system: DU-145 prostate
# K-562 leukemia = system: K-562 leukemia
# MALME-3M melanoma = system: MALME-3M melanoma
# MDA-MB-231 breast = system: MDA-MB-231 breast
# RXF 393 renal = system: RXF 393 renal
# SF-268 CNS = system: SF-268 CNS
# SF-295 CNS = system: SF-295 CNS
# SF-539 CNS = system: SF-539 CNS
# UACC-257 melanoma = system: UACC-257 melanoma
# M14 melanoma = system: M14 melanoma
# HCT-15 colon = system: HCT-15 colon
# HT29 colon = system: HT29 colon
# SNB-75 CNS = system: SNB-75 CNS
# SNB-19 CNS = system: SNB-19 CNS
# U251 CNS = system: U251 CNS
# PC-3 prostate = system: PC-3 prostate
# SK-MEL-5 melanoma = system: SK-MEL-5 melanoma
# UACC-62 melanoma = system: UACC-62 melanoma
# LOX IMVI melanoma = system: LOX IMVI melanoma
# SK-MEL-28 melanoma = system: SK-MEL-28 melanoma
SMILES,growth (DU-145 prostate),growth (K-562 leukemia),growth (MALME-3M melanoma),growth (MDA-MB-231 breast),growth (RXF 393 renal),growth (SF-268 CNS),growth (SF-295 CNS),growth (SF-539 CNS),growth (UACC-257 melanoma),growth (M14 melanoma),growth (HCT-15 colon),growth (HT29 colon),growth (SNB-75 CNS),growth (SNB-19 CNS),growth (U251 CNS),growth (PC-3 prostate),growth (SK-MEL-5 melanoma),growth (UACC-62 melanoma),growth (LOX IMVI melanoma),growth (SK-MEL-28 melanoma)
COc1cc2c(c(O)c1Br)C(=O)c1c(O)cc(C[C@H](C)O)cc1[C@H]2[C@H]1c2cc(C[C@H](C)O)cc(O)c2C(=O)c2c1cc(OC)c(Br)c2O,24.5%,5.05% (active),-26.8% (active),-58.1% (active),21.1%,19.4%,-21.4% (active),-23.8% (active),-2.79% (active),16.5%,8.27% (active),11%,-6.83% (active),18.1%,10.3%,16.2%,-74.1% (active),4.54% (active),4.77% (active),31.8%
Cc1cc2nc3c4cc([N+](=O)[O-])ccc4n(CCN(C)C)c3nc2cc1C,8.55% (active),0.995% (active),-40.1% (active),-1.27% (active),-50.6% (active),-0.874% (active),0.581% (active),-14.5% (active),-1.98% (active),-27.3% (active),-15.7% (active),4.93% (active),-6.58% (active),8.53% (active),1.87% (active),-0.344% (active),-73.4% (active),-58.7% (active),-48.7% (active),2.33% (active)
CCOC(=O)c1cc(C#N)n2ccc3ccccc3c12,103%,106%,104%,102%,98.9%,94.2%,96.5%,98.7%,104%,108%,96.6%,101%,76.2%,92.7%,96.9%,102%,97.4%,91.5%,95.7%,106%
Cc1cc2nc3c4ccc(Br)cc4n(CCN(C)C)c3nc2cc1C,3.18% (active),4.08% (active),0.769% (active),15.2%,16.4%,31%,14.8%,17.2%,18%,14.8%,1.66% (active),5.01% (active),16.7%,23.5%,15.1%,12.8%,4.17% (active),13.1%,-52.6% (active),42.4%
Cc1ccc(NC(=O)c2cc(-c3nc4ccccc4s3)c(=O)n(NS(=O)(=O)c3ccc(Cl)cc3)c2N)cc1,107%,100%,112%,96.1%,112%,94.2%,101%,97.2%,104%,99.4%,96%,108%,77.5%,101%,104%,100%,97.8%,93.2%,102%,115%
CCOC(=O)CCN(CC(C)C)C(=S)Nc1ccccc1,108%,103%,102%,106%,122%,104%,101%,100%,102%,99%,99.5%,105%,105%,99.9%,100%,105%,102%,99.8%,105%,106%
Cc1cccc(NC(=O)Nc2ccc(-n3cnc4cc(-c5ccc(O)cc5)ccc43)cc2)c1,33.9%,14.2%,28.4%,47.3%,58.4%,42.3%,18.4%,29.1%,32.3%,21.4%,18.8%,28.4%,69.2%,28%,26.5%,31.2%,14.4%,27.3%,30.6%,44%
CCCCCN1C=C/C(=C\C(=O)N(C)c2ccc(OC(F)(F)F)cc2)c2ccccc21,110%,90.3%,95.3%,97.7%,107%,100%,93%,103%,93.8%,102%,99.8%,81.2%,104%,96.9%,95.4%,93.7%,96.5%,89.3%,101%,109%
COc1ccc(C(=O)c2cc(C)c(OC)c(C)c2)c(OC)c1NC(C)=O,4.21% (active),15.5%,58.5%,20.9%,10.8%,37.9%,13%,-13.7% (active),66.1%,-8.33% (active),16.3%,3.24% (active),56.2%,22.9%,21.4%,20.9%,20.6%,31.6%,32%,49.5%
COc1cc(OC)cc(C(=O)C[n+]2cccc3cc[nH]c32)c1,115%,98%,99.1%,98.4%,83.8%,97%,101%,101%,-43.7% (active),96.3%,108%,97.1%,86.9%,93.1%,102%,96.5%,97.3%,89.8%,93.8%,100%
CCCCCC(=O)Oc1ccc(/C(=C(/C)Cc2ccc(OC)cc2)c2ccc(OCCCN(C)C)cc2)cc1,90.4%,6.07% (active),74.9%,66.1%,61.6%,70.1%,32.4%,66.8%,75.9%,36.3%,24.6%,10.8%,77%,84.1%,56.2%,86.2%,63.5%,47.7%,50.7%,-1.63% (active)
CC(=O)N1c2ccccc2NC2=C(C(=O)NC2(C)C)C1c1ccco1 (stereo not given),100%,77.1%,80.5%,96.4%,58%,77.2%,96.6%,94.6%,75.1%,68.6%,93.1%,92.5%,73.5%,81.2%,96.5%,54.6%,64.6%,66.5%,86.4%,75.2%
CC(=O)Nc1ccc(-c2ccc3c(c2)NC(=O)/C3=C\c2ccc[nH]2)cc1,72%,96.1%,109%,80.7%,104%,92.1%,87.2%,81.4%,119%,105%,92.6%,90.6%,111%,104%,86.6%,97.8%,100%,105%,84.2%,116%
O=C(CCN1CCCC1)Nc1ccc2c(NCc3ccccc3)c3ccccc3nc2c1,-25% (active),-14.3% (active),-18.5% (active),-14.9% (active),-16% (active),-2.23% (active),15.5%,5.91% (active),1.08% (active),7.61% (active),20.6%,3.9% (active),-15.4% (active),5.52% (active),1.05% (active),-4.59% (active),17.2%,-16.1% (active),-45.6% (active),32.1%
